Experimental data as given in PubChem BioAssay (NCATS).
Starred links: 1 amine or outer side, 2 acyl side, 3 side chain; linkers in the order of their positions; H or OH if unused. Positions of bridges follow the written chain, without caps; N, C: chain ends. Non-standard residues stand in square brackets, D forms with d. Residues, ends and D or L forms follow the SMILES beside them. *: point of attachment. X2 = NC1=C[C@@H](O)C[C@H]([C@H](N[*:1])C(=O)[*:2])N1; ΔAla(3-NHCONH2) = NC(=O)NC=C(N)C(=O)O; β3hOrn = NCCC[C@H](N)CC(=O)*; Dap = NC[C@H](N)C(=O)O

Assay: qHTS profiling for inhibitors of Plasmodium falciparum (3D7) proliferation (AID 743322);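 also: infected erythrocytes exposed to compound for 72 h before lysis; 100% = DMSO vehicle wells and 0% = 0.29 µM artemisinin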
Settings: P. falciparum 3D7 proliferation; at 28.7 µM (top of the series)
How it was run: (§1)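 Erythrocytes infected with P. falciparum (0.3% parasitemia, 2.5% hematocrit) incubated with compounds 72 h at 37 C, 5% CO2. Lysis with saponin/Triton buffer containing SYBR Green I, overnight at room temperature in the dark; DNA fluorescence (485/535 nm) normalised to 0.29 uM artemisinin and DMSO.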

Row | SMILES | remaining parasite growth % (stronger effect = lower value)
1 | CCCC[C@@H]1C[C@@H](C(=O)NC([C@H](C)Cl)[C@H]2O[C@H](S)[C@H](O)[C@@H](O)[C@@H]2O)N(C)C1 (stereo partly drawn) | 39%
2 | O=CN(O)CCCP(=O)(O)O | 11.2%
3 | CCN(CC)CCOc1ccc2c(=O)c3ccc(Cl)cc3n(CCN(CC)CC)c2c1 | -1.28%

Assay: qHTS profiling for inhibitors of Plasmodium falciparum (DD2) proliferation (AID 743323)
Settings: lower = more inhibition; at 28.7 µM (top of the series)
How it was run: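 SYBR Green fluorescence (ex 485, em 535 nm) of lysed cultures gives parasite DNA content; wells normalized to artemisinin (0.29 uM) and DMSO controls. Infected red cells: 0.3% parasitemia, 2.5% hematocrit, 72 h, 37 C.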

Row | SMILES | activity, percent of control
4 | CCCC[C@@H]1C[C@@H](C(=O)NC([C@H](C)Cl)[C@H]2O[C@H](S)[C@H](O)[C@@H](O)[C@@H]2O)N(C)C1 (stereo partly drawn) | 33.1%
5 | O=CN(O)CCCP(=O)(O)O | 11.8%
6 | CCN(CC)CCOc1ccc2c(=O)c3ccc(Cl)cc3n(CCN(CC)CC)c2c1 | 0.385%

Assay: qHTS profiling for inhibitors of Plasmodium falciparum (HB3) proliferation (AID 743324);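 also: 100% = DMSO vehicle wells and 0% = artemisinin-treated control wells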
Settings: Plasmodium falciparum HB3 blood-stage proliferation; at 28.7 µM (top of the series)
How it was run: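 P. falciparum HB3 grown in erythrocytes (0.3% parasitemia, 2.5% hematocrit final) with compound for 72 h at 37 C, 5% CO2. Parasite DNA detected by SYBR Green after saponin/triton lysis overnight; normalized to 0.29 uM artemisinin and DMSO.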

Row | SMILES | remaining proliferation (% of control), lower = more inhibition
7 | CCCC[C@@H]1C[C@@H](C(=O)NC([C@H](C)Cl)[C@H]2O[C@H](S)[C@H](O)[C@@H](O)[C@@H]2O)N(C)C1 (stereo partly drawn) | 31.5%
8 | O=CN(O)CCCP(=O)(O)O | 14.2%
9 | CCN(CC)CCOc1ccc2c(=O)c3ccc(Cl)cc3n(CCN(CC)CC)c2c1 | -0.0504%

Assay: qHTS profiling of the MIPE4 collection as inhibitors of Plasmodium falciparum (3D7) proliferation (AID 743344);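 also: scaled between DMSO vehicle wells and 0.29 µM artemisinin as full inhibition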
Settings: P. falciparum 3D7 in erythrocytes, SYBR Green DNA fluorescence, 72 h; at 28.5 µM (top of the series)
How it was run: as §1

Row | SMILES | parasite growth, % of DMSO control
10 | C[C@]1(COc2ccc(N3CCC(Oc4ccc(OC(F)(F)F)cc4)CC3)cc2)Cn2cc([N+](=O)[O-])nc2O1 | 81.7%
11 | NCCC[C@H](N)CC(=O)N[C@H]1CNC(=O)[C@H]([C@H]2C[C@H](O)C=C(N)N2)NC(=O)C(=CNC(N)=O)NC(=O)[C@H](CO)NC(=O)[C@H](CO)NC1=O (β3hOrn-[Dap]SS[ΔAla(3-NHCONH2)][X2]; lactam 1-C) | 96%
12 | CN([C@@H](Cc1ccc(O[S+](=O)([O-])c2cccc3cnccc23)cc1)C(=O)N1CCN(C(=O)OCc2ccccc2)CC1)[S+](=O)([O-])c1cccc2cnccc12 | 4.76%
13 | COC1=C2C[C@H](C)C[C@H](OC)[C@@H](O)[C@@H](C)C=C(C)[C@H](OC(N)=O)[C@@H](OC)C=CC=C(C)C(=O)NC(=CC1=O)C2=O | 5.44%
14 | C[C@H]1C[C@H]2C3CCC4=CC(=O)C=C[C@@]4(C)[C@@]3(Cl)[C@@H](O)CC2(C)[C@@]1(OC(=O)c1ccco1)C(=O)CCl (stereo partly drawn) | 5.13%
15 | CCCC[C@@H]1C[C@@H](C(=O)NC([C@H](C)Cl)[C@H]2O[C@H](S)[C@H](O)[C@@H](O)[C@@H]2O)N(C)C1 (stereo partly drawn) | 29.2%
16 | CN(C)CCC=C1c2ccccc2COc2ccccc21 | 86.6%
17 | COc1ccc(S(=O)(=O)N(CCO)c2ccccc2CN(C)CC=Cc2ccc(Cl)cc2)cc1 | 6.17%
18 | CN[C@@H]1[C@@H](O[C@H]2[C@H](O[C@H]3[C@H](O)[C@@H](O)[C@H](N=C(N)N)[C@@H](O)[C@H]3N=C(N)N)O[C@@H](C)[C@]2(O)C=O)O[C@@H](CO)[C@H](O)[C@H]1O | 93.9%
19 | CC1(C)O[C@@H]2[C@H]3OC(C)(C)O[C@]3(COS(N)(=O)=O)OC[C@H]2O1 | 103%
20 | CC(=O)NCC1CN(c2ccc(N3CCOCC3)c(F)c2)C(=O)O1 (stereo not drawn) | 91.2%
21 | O=CN(O)CCCP(=O)(O)O | 14.4%
22 | CCN(CC)CCOc1ccc2c(=O)c3ccc(Cl)cc3n(CCN(CC)CC)c2c1 | 4.98%
23 | CN(C(=O)OC(C)(C)C)[C@@H](Cc1ccc(O[S+](=O)([O-])c2cccc3cnccc23)cc1)C(=O)N1CCN(C(=O)OCc2ccccc2)CC1 | 5.7%
24 | COc1cc(C)c2c(Oc3cccc(C(F)(F)F)c3)c(OC)cc(NCCCC(C)N)c2n1 (stereo not drawn) | 3.66%
25 | CC(C)=CCCC(C)=CCNCCNC1C2CC3CC(C2)CC1C3 (stereo not drawn) | 4.83%
26 | CC(C)(C)OC(=O)N[C@@H](Cc1ccc(O[S+](=O)([O-])c2cccc3cnccc23)cc1)C(=O)Nc1ccc(-c2ccccc2)cc1 | 5.81%
27 | C[C@H]1CCN(C(=O)CC#N)C[C@H]1N(C)c1ncnc2[nH]ccc12 | 69.9%
28 | CO[C@H]1C=CO[C@@]2(C)Oc3c(C)c(O)c4c(O)c(c(C=NN5CCN(C)CC5)c(O)c4c3C2=O)NC(=O)C(C)=CC=CC(C)[C@H](O)[C@@H](C)[C@@H](O)[C@@H](C)[C@@H](OC(C)=O)[C@H]1C (stereo partly drawn) | 4.07%
